Test [1] can be described thus: ATG_TAL_CIS: Attagene CIS-FACTORIAL HepG2 Assay for human TAL Basal Promoter (AID 2282966).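 Note: background control endpoint measuring basal TAL promoter reporter mRNA not a specific factor.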 The conditions noted are these: HepG2 Attagene cis-factorial TAL promoter reporter; actives raise or lower the signal. Summed up:
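After 24 hours of chemical exposure, transfected HepG2 cells yielded RNA that was converted to 6-FAM-labelled, HpaI-digested reporter fragments for capillary electrophoresis. Values derive from bidirectional fitting against DMSO controls.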

Test [2] can be described thus: ATG_TGFb_CIS: Attagene CIS-FACTORIAL HepG2 Assay for human Transforming Growth Factor (TGF) (AID 2282967). The conditions noted are these: HepG2 Attagene CIS TGFb reporter, mRNA transcription; actives raise or lower the signal. The method in brief: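 Cells were dosed for 24 hours, after which total RNA was reverse-transcribed and reporter sequences amplified, labeled and sized by capillary electrophoresis. Activity was fitted in both directions against DMSO.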

The nature of test [3]: ATG_VDRE_CIS: Attagene CIS-FACTORIAL HepG2 Assay for human Vitamin D Receptor Element (VDRE) (AID 2282968). The conditions noted are these: HepG2 VDRE cis-reporter transcription, actives raise or lower the signal. Summed up:
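Transient MRTU transfection of HepG2, 24 h compound exposure. Readout: reporter transcripts via RT-PCR and capillary electrophoresis, fluorescence. Bidirectional fit vs DMSO.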

For test [4], the target named is X-box-binding protein 1 (Homo sapiens) (UniProt P17861). Nature of the test: ATG_Xbp1_CIS: Attagene CIS-FACTORIAL HepG2 Assay for human X-box Binding Protein 1 (XBP1) (AID 2282972). The conditions noted are these: HepG2 XBP1 cis-element reporter, Attagene multiplex; actives raise or lower the signal. Summed up: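 Reporter transcripts were quantified by RT-PCR with fluorescent primer extension and capillary electrophoresis after 24 h chemical exposure. Cells: transiently transfected HepG2 carrying cis-regulated reporter constructs; data fitted bidirectionally relative to DMSO.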

A short description of test [5]: ATG_GAL4_TRANS: Attagene TRANS-FACTORIAL HepG2 Assay for GAL4 (Internal Marker) (AID 2282976; active = hit-call score of the fitted dose curve at least 0.9, where 1 is the maximum). The conditions noted are these: HepG2 Attagene TRANS GAL4 internal marker reporter. The method in brief: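 First, HepG2 cells were transfected with reporter units under GAL4-UAS control. Next, they were treated with chemical for 24 h. Finally, RNA was reverse-transcribed, PCR-amplified, FAM-labelled and resolved by capillary electrophoresis, with induction scored against DMSO.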

In test [6] the target is Estrogen-related receptor gamma (Homo sapiens) (UniProt P62508). Nature of the test: ATG_ERRg_TRANS: Attagene TRANS-FACTORIAL HepG2 Assay for human Estrogen-Related Receptor gamma (ERRg) (AID 2282977; active = hit-call score of the fitted dose curve at least 0.9, where 1 is the maximum;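 note: hits increase reporter signal over DMSO so potencies reflect activators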). The conditions noted are these: HepG2 Attagene TRANS reporter, ERRg transactivation. The method in brief:
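Readout: fluorescent reporter-mRNA fragments resolved by capillary electrophoresis after RT-PCR and HpaI cut. Cells: transiently transfected HepG2 carrying GAL4-UAS reporters driven by exogenous NR-Gal4 chimeras, dosed 24 h. Activity fitted upward relative to DMSO baseline.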

The nature of test [7]: ATG_M_19_TRANS: Attagene TRANS-FACTORIAL HepG2 Assay for M19 Transcription Factor (Internal Marker) (AID 2282974; active = hit-call score of the fitted dose curve at least 0.9, where 1 is the maximum). The conditions noted are these: HepG2 Attagene TRANS-FACTORIAL M19 internal marker reporter. The method in brief:
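Reporter mRNA induction was measured in transfected HepG2 cells 24 h after dosing. Endpoint fitted upward relative to DMSO and serves as a background control within the multiplexed TRANS panel.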

Test [8] deals with Nuclear receptor subfamily 1 group I member 3 (Homo sapiens) (UniProt Q14994). Nature of the test: ATG_CAR_TRANS: Attagene TRANS-FACTORIAL HepG2 Assay for human Constitutive Androstane Receptor (CAR) (AID 2282969; active = hit-call score of the fitted dose curve at least 0.9, where 1 is the maximum;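 note: activators raise reporter mRNA above DMSO so AC50 marks induction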). The conditions noted are these: HepG2 Attagene TRANS-FACTORIAL CAR reporter. The method in brief: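 Transiently transfected HepG2, multiplex TRANS reporters (CAR-Gal4 chimera driving GAL4-UAS reporter). 24 h dosing. Readout: reporter transcript by RT-PCR + capillary electrophoresis, fluorescence intensity; positive direction vs DMSO.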

Test [9] deals with Estrogen receptor (Homo sapiens) (UniProt P03372). Nature of the test: ATG_ERa_TRANS: Attagene TRANS-FACTORIAL HepG2 Assay for human Estrogen Receptor alpha (ERa) (AID 2282970; active = hit-call score of the fitted dose curve at least 0.9, where 1 is the maximum). The conditions noted are these: HepG2 Attagene TRANS ERa GAL4 reporter, mRNA. Summed up:
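Liver-derived HepG2 cells expressing chimeric nuclear receptor-Gal4 proteins from transient transfection were exposed for 24 hours. Gain of reporter mRNA signal versus DMSO, read by capillary electrophoresis of FAM-labelled PCR products, was recorded.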

For test [10], the target named is Steroid hormone receptor ERR1 (Homo sapiens) (UniProt P11474). Nature of the test: ATG_ERRa_TRANS: Attagene TRANS-FACTORIAL HepG2 Assay for human Estrogen-Related Receptor alpha (ERRa) (AID 2282971; active = hit-call score of the fitted dose curve at least 0.9, where 1 is the maximum). The conditions noted are these: HepG2 Attagene TRANS reporter, ERRa transactivation. Summed up: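 Reporter transcript induction was quantified by RT-PCR and capillary electrophoresis of FAM-labelled, HpaI-cut products after 24 h treatment of HepG2 cells carrying transiently transfected GAL4-UAS reporter units and an exogenous ERRa-Gal4 fusion; activity scored as increase over DMSO.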

Records with an inconclusive call do not appear. Calls of active or inactive are those of the source. Rule for the calls, unless noted: active = hit-call score of the fitted dose curve at least 0.9, where 1 is the maximum; inactive = score below 0.9.

Chain of Nuclear receptor subfamily 1 group I member 3 (Homo sapiens) (Q14994 whole entry, looked up, the tested form may be a part): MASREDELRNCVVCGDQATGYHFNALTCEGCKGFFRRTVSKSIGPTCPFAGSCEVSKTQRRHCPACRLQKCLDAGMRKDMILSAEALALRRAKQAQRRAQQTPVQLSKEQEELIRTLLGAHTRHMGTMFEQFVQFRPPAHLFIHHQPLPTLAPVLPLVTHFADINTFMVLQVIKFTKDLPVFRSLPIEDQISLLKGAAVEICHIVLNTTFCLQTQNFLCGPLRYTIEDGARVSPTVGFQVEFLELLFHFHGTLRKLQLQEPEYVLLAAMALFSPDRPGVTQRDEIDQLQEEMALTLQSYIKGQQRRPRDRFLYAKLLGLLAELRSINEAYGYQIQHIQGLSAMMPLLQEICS
Chain of Estrogen-related receptor gamma (Homo sapiens) (P62508 whole entry, looked up, the tested form may be a part): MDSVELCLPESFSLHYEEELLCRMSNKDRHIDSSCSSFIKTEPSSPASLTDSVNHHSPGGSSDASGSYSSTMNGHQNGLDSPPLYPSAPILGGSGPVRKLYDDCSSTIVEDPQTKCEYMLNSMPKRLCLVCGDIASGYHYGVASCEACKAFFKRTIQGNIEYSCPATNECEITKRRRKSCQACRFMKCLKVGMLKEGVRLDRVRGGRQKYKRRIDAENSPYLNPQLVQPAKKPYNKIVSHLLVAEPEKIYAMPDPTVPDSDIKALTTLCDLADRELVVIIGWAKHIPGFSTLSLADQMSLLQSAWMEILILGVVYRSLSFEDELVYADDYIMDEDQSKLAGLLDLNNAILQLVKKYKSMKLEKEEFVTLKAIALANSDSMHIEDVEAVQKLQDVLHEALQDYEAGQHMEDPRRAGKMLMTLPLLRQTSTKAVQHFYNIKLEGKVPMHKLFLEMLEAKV
Chain of Steroid hormone receptor ERR1 (Homo sapiens) (P11474 whole entry, looked up, the tested form may be a part): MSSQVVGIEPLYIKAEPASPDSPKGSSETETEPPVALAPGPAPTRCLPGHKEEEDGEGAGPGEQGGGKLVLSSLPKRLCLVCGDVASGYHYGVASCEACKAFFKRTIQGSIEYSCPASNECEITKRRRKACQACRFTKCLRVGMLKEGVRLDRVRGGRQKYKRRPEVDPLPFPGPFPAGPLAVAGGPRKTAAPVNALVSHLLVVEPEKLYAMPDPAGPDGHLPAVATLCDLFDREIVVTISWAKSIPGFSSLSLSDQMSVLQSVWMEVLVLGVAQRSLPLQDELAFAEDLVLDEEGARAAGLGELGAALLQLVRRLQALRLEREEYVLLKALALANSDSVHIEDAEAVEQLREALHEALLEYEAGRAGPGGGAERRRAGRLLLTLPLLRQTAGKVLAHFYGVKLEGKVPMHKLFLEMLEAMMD
Chain of Estrogen receptor (Homo sapiens) (P03372 whole entry, looked up, the tested form may be a part): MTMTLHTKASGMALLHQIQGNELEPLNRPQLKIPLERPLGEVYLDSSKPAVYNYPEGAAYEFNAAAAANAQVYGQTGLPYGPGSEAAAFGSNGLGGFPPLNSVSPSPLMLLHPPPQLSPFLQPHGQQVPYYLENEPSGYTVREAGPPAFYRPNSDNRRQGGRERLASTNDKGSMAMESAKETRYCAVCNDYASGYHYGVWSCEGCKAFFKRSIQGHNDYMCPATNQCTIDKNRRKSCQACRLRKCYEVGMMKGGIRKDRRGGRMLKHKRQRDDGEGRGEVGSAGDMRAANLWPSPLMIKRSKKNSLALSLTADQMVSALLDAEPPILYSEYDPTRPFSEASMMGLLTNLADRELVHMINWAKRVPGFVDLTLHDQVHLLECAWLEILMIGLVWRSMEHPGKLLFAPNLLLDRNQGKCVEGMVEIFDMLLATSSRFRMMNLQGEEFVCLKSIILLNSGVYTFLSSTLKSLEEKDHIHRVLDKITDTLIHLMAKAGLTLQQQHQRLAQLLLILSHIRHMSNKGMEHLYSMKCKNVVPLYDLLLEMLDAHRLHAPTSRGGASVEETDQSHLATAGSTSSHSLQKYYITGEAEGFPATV
Chain of X-box-binding protein 1 (Homo sapiens) (P17861 whole entry, looked up): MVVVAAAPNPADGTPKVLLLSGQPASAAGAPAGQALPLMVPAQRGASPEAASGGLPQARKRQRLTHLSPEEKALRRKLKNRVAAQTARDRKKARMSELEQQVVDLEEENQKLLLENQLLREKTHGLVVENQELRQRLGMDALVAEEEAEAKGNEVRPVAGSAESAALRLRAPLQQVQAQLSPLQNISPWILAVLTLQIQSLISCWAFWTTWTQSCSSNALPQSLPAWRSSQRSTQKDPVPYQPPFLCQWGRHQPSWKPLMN

For `OCCN1CCNCC1`, the molecule was called inactive in test [1], in test [2], in [3], in test [4], in [5] and in test [6].
Take `O=C(Cl)c1cccc(C(=O)Cl)c1`: the result in [1], in test [2], in test [3], in test [4] and in test [5] was inactive.
On to `CC(C)(Oc1ccc(CCNC(=O)c2ccc(Cl)cc2)cc1)C(=O)O`, for which the outcome in test [1], in test [2], in [3], in test [4] and in [5] was inactive.
With `CCCC1CCC(=O)O1` (stereo not drawn), the outcome in [1], in test [2], in test [3], in test [4] and in test [5] was inactive.
As for `CC(C)=CCC[C@H](C)CC=O`, the molecule was called inactive in [1], in test [2], in [3], in test [4] and in test [5].
For the molecule `OC1C(O)C(O)C(O)C(O)C1O` (stereo not drawn), the call in [1], in [2], in [3], in test [4], in [7] and in test [5] was inactive.
Turning to `O=C(O)c1ccc(C(=O)O)cc1`, the outcome in test [1], in test [2], in [3], in test [4], in test [7] and in [5] was inactive.
Regarding `[Ca+2]`, the molecule was called inactive in test [1], in [2], in test [3], in [4] and in test [5].
Turning to `c1ccc2[nH]ccc2c1`, the molecule was called inactive in [1], in [2], in [3], in [4] and in test [5].
Consider `CCCCNC(=O)NS(=O)(=O)c1ccc(C)cc1`, for which the call in test [1], in [2], in test [3], in [4], in test [7] and in test [6] was inactive.
With `CCn1c2ccccc2c2cc(N)ccc21`, the call in test [1], in [2], in test [8], in test [9], in test [10] and in test [4] was inactive. In addition, in test [6], the call was inactive.
On to `CC(=O)O[C@H](CC(=O)[O-])C[N+](C)(C)C`, for which the call in test [10] was inactive.
Take `COCCCOc1ccnc(CS(=O)c2nc3ccccc3[nH]2)c1C` (stereo not drawn): the molecule was classed as inactive in test [10].
Consider `CC(C)(CO)[N+](=O)[O-]`, for which the molecule was classed as inactive in test [1], in test [3], in test [8], in test [4], in test [7] and in test [5].
For `CC1COc2ccccc2N1C(=O)C(Cl)Cl` (stereo not drawn), the call in test [1], in test [9], in [4] and in test [7] was inactive. Moreover, in [3], the AC50 was 17.7 µM (active).
Consider `CCc1ccc(C=O)cc1`, for which the result in test [1], in [3], in test [8], in test [10], in test [4] and in [7] was inactive. Also, the result in [6] was inactive.
In the case of `CN(C)CCCN`, the molecule was classed as inactive in test [1], in test [3], in [8], in [9] and in test [4].
Turning to `CC(=O)[C@H]1CC[C@H]2[C@@H]3CC=C4C[C@@H](O)CC[C@]4(C)[C@H]3CC[C@]12C`, the outcome in test [1] and in [4] was inactive. Also, the AC50 in test [3] was 22.6 µM (active); in test [9], 1.32 µM (active).
As to `C=CC(C)(CCC=C(C)C)OC=O` (stereo not drawn), the call in test [1], in test [3], in test [8], in test [9], in test [10] and in test [4] was inactive. Further, the molecule was called inactive in [7], in test [5] and in test [6].
`CCCCCC(=O)OCCc1ccccc1`: the molecule was called inactive in [2], in test [3], in test [8], in test [9], in [10] and in [4].
Turning to `CCCCCCOC(=O)CC`, the molecule was called inactive in test [1], in [3], in test [9], in [10], in test [4] and in test [7].
Regarding `CCN(CC)CCOC(=O)c1ccc(N)cc1`, the outcome in test [1], in [3], in test [10], in test [4], in [7] and in test [5] was inactive. Besides, the outcome in test [6] was inactive.
With `CC(C)=CCC/C(C)=C/COC=O`, the result in test [1], in [3], in test [4] and in [5] was inactive.
For the molecule `O=[N+]([O-])c1ccc(C=Cc2ccc([N+](=O)[O-])cc2S(=O)(=O)O)c(S(=O)(=O)O)c1`, the result in test [1], in test [3], in test [9], in test [4] and in test [7] was inactive.
In the case of `O=C1CCc2ccccc2O1`, the call in [1], in [3], in test [4] and in test [5] was inactive.
`O=[N+]([O-])c1cc(C(F)(F)F)ccc1Cl`: the result in test [1], in test [8], in test [10] and in test [4] was inactive.
As to `Cc1ccc2n[nH]nc2c1`, the molecule was classed as inactive in test [1], in test [3], in test [9] and in [4].
For the molecule `CC(C)(C)NC(N)=O`, the outcome in test [1], in test [3], in [8], in [9], in test [4] and in test [5] was inactive.
`OCC(CO)(CO)COCC(CO)(CO)CO`: the call in [1], in test [3], in test [8], in test [4] and in [5] was inactive.
Regarding `CC(C)[C@@H]1CC[C@@H](C)CC1=O`, the molecule was called inactive in [1], in test [4] and in [7].

One may read the AC50 as the concentration giving half of the maximal activity seen.
